From PubChem BioAssay
An excerpt weighted towards active compounds, which were near 6.6% of everything screened.
KB-V1 cytotox: KB-V1 MDR subline cytotoxicity; KB-V1 MDR cells viability, CellTiter-Glo, 72 h; Potency, µM (titrated, usually from 46.1 µM), actives largely listed as cytotoxic; 3.4% of 400,000 active; AID 1347076; further: on the % scale 0 is the no-effect control and ±100 the full control effect; nearly all actives have a fitted effect of over 60% in size
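Compound-treated KB-V1 multidrug-resistant cells, 72 h, 37 degrees C; viability by CellTiter-Glo. Fitted qHTS curves give the values.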
KB-3-1 tox: kills parental KB-3-1 adenocarcinoma cells | KB-3-1 viability, CellTiter-Glo ATP luminescence, 72 h | Potency, µM (top dose mostly 46.1 µM), usual class: cytotoxic | 1.4% of 400,000 active | AID 1347075; further: on the % scale 0 is the no-effect control and ±100 the full control effect; nearly all actives have a fitted effect of over 60% in size
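Screening of KB-3-1 cells (DMEM, 10% FBS, phenol-red free) ran from lowest to highest compound concentration; after 72 h at 37 °C viability was read luminescently and curves fitted.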
HT1080NT lethal: kills 2HG-producing HT-1080-NT fibrosarcoma cells. HT-1080-NT fibrosarcoma viability, CellTiter-Glo ATP luminescence, 48 h. Potency, µM (top dose mostly 46.1 µM), without a hit: at the highest dose activity, negative = less viability, usual class: cytotoxic. 1.6% of 360,000 active;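 further: NT is the 2HG producing partner of a matched IDH1 knockdown line; 0% = DMSO-treated cells and -100% = media-only wells without cells; nearly all actives have a fitted effect of over 55% in size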
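A 48-hour cytotoxicity screen used HT-1080-NT cells plated 2 hours before compound delivery. ATP-based CellTiter-Glo luminescence measured viability, normalized to DMSO and no-cell controls.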
TGFb inhibitor: blocks TGF-b signaling | Potency, µM (doses to about 46.1 µM), inactives show at the top dose activity, negative = inhibition, usual class: inhibitors | AID 588855 | 1.2% of 410,000 active | HepG2 CAGA-GFP TGF-b/SMAD3 reporter, GFP fluorescence, 18 h; TGF-beta stimulated, 500 pg/mL final; further: on the % scale 0 is the no-effect control and ±100 the full control effect; nearly all actives have a fitted effect of over 65% in size
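Smad-responsive CAGA-GFP expression was quantified in HEPG2 cells exposed to compounds and 500 pg/mL final TGF-beta for 18 h at 37 degrees C; unstimulated wells defined full inhibition.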
HT1080 IDH1KD tx: toxicity to HT-1080 IDH1 knockdown cells (counter line); HT-1080 IDH1 knockdown viability, ATP luminescence, 48 h; Potency, µM (top dose mostly 46.1 µM), inactives show at the highest dose activity, negative = toxicity, actives largely listed as cytotoxic; 2% of 360,000 active;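 further: 0% = DMSO wells and -100% = cell-free medium wells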
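Assay cells: HT-1080 with IDH1 knockdown, 750 per well, RPMI/5% FBS. Exposure: 48 h at 37 °C following 2 h pre-incubation. Read: CellTiter-Glo luminescence; fitted concentration-response, curve class assigned.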
HepG2 viability: kills HepG2 cells in TGF-b inhibitor counter-screen | HepG2 CAGA-GFP viability, ATP luminescence, 18 h | 0.76% of 410,000 active | Potency, µM (doses to about 46.1 µM), for the others: at the highest dose activity change, negative = cytotoxicity, most hits filed as cytotoxic | AID 588856
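CellTiter-Glo luminescence gave cytotoxicity after 18 hours at 37 degrees C. The cells were HepG2 CAGA-GFP in 1% FBS DMEM, stimulated with 500 pg/mL TGF-beta after compound addition. %Activity was normalised to no-cell wells (complete cell-killing) and DMSO (no toxicity), and curves were fitted and classified.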
* marks the source's active call; other numbers are inactive results; ! = not active in a repeat. The call rests on the fitted dose curve; in most records, active means well fitted curve in the direction sought with a large enough effect; inconclusive means small, poorly fitted or top-dose-only effect, or another doubt; inactive means no such curve, though single readings can be large; an effect the other way counts as inactive or inconclusive. Potency means the concentration at half of the fitted maximal effect.

What do the screens show for `COc1ccc(C)cc1NC(=O)N(Cc1ccc2c(c1)OCO2)C1CCN(Cc2ccccc2)CC1`?
KB-V1 cytotox: inactive; KB-3-1 tox: inactive; TGFb inhibitor: -3%; HepG2 viability: -3%

How did COc1ccc(N2CCN(c3ncnc4c3nc3n4CCCCC3)CC2)cc1 do in these assays?
KB-V1 cytotox: inconclusive; KB-3-1 tox: inconclusive; TGFb inhibitor: inconclusive; HepG2 viability: -3%

What do the screens show for `CCCCN1C(=O)NC(=O)C2(Cc3c(nc4c(C)cccn4c3=O)N3CCc4ccccc4C32)C1=O` (stereo unspecified)?
KB-V1 cytotox: 15µM*; KB-3-1 tox: inactive; HT1080NT lethal: 0%; TGFb inhibitor: -24%; HT1080 IDH1KD tx: -5%; HepG2 viability: -16%

What do the screens show for `CC(=O)Nc1ccc(OC(=O)N2CCN(/[N+]([O-])=N/Oc3ccc([N+](=O)[O-])cc3[N+](=O)[O-])CC2)cc1`?
TGFb inhibitor: inconclusive; HepG2 viability: -101%

What do the screens show for `Cc1ccc(C)c(NC(=O)Cn2c(=O)oc3cc(S(=O)(=O)NCc4ccccc4)ccc32)c1`?
KB-V1 cytotox: inactive; KB-3-1 tox: inactive; TGFb inhibitor: inconclusive; HepG2 viability: -37%

What do the screens show for `CC12CCC(O)CC1CCC1C2CCC2(C)C(C3=CC(=O)OC3)C(O)CC12O` (stereo unspecified)?
KB-V1 cytotox: 4.1µM*; KB-3-1 tox: inconclusive; HT1080NT lethal: inconclusive; TGFb inhibitor: 10µM*; HT1080 IDH1KD tx: 1.6µM*; HepG2 viability: -64%

Results for Cc1cccc(C(C)C)c1NC(=O)Cn1c(=O)oc2cc(S(=O)(=O)N3CCCC3)ccc21 ?
HepG2 viability: -13%

What do the screens show for `CCOC(=O)c1c(C)[nH]c(C)c1S(=O)(=O)NCC(=O)N1CCN(c2cc(Cl)ccc2C)CC1`?
KB-V1 cytotox: inactive; KB-3-1 tox: inactive; TGFb inhibitor: inconclusive; HepG2 viability: -21%

What do the screens show for `CC12CCC3C(CCCC4CC(=O)CCC43C)C1CCC2O` (stereo unspecified)?
KB-V1 cytotox: 7.3µM*; KB-3-1 tox: inconclusive; HT1080NT lethal: 9%; TGFb inhibitor: -22%; HT1080 IDH1KD tx: 10%; HepG2 viability: -29%

What do the screens show for `Cc1sc2c(c1C)C(c1ccc(C(C)(C)C)cc1)=NCC(=O)N2CC(=O)Nc1nccs1`?
KB-V1 cytotox: 21µM*; KB-3-1 tox: inconclusive; HT1080NT lethal: inconclusive; TGFb inhibitor: inconclusive; HT1080 IDH1KD tx: inconclusive; HepG2 viability: -57%

What do the screens show for `Nc1ccc(C2(c3ccc(N)cc3)c3ccccc3-c3ccccc32)cc1`?
KB-V1 cytotox: inactive; KB-3-1 tox: inactive; HT1080NT lethal: inconclusive; TGFb inhibitor: inconclusive; HT1080 IDH1KD tx: 16µM*; HepG2 viability: -1%

How did CC12CCC3C(CCC4CC(=O)C(C(O)C(F)(F)F)CC43C)C1CCC2O (stereo unspecified) do in these assays?
KB-V1 cytotox: inactive; KB-3-1 tox: inactive; HT1080NT lethal: -9%; TGFb inhibitor: inconclusive; HT1080 IDH1KD tx: -10%; HepG2 viability: -10%

What do the screens show for `CCCCn1c(=O)c(C(=O)NCc2ccco2)c(O)c2ccccc21`?
KB-V1 cytotox: inconclusive; KB-3-1 tox: inconclusive; HT1080NT lethal: 0%; TGFb inhibitor: -13%; HT1080 IDH1KD tx: 19%; HepG2 viability: -5%

How did O=C1NCN(c2ccccc2)C12CCNCC2 do in these assays?
KB-V1 cytotox: inactive; KB-3-1 tox: inactive; HT1080NT lethal: -3%; TGFb inhibitor: 3%; HT1080 IDH1KD tx: 6%; HepG2 viability: 11%

Results for Cc1ccc(N2C(=O)NC(=O)/C(=C\C=C\c3ccco3)C2=O)cc1 ?
KB-V1 cytotox: inactive; KB-3-1 tox: inconclusive; HT1080NT lethal: inconclusive; TGFb inhibitor: inconclusive; HT1080 IDH1KD tx: inconclusive; HepG2 viability: -50%

Results for CN(Cc1cccc(-c2ccncc2)c1)C(=O)Oc1ccccc1Cl ?
KB-V1 cytotox: inactive; KB-3-1 tox: 15µM*; HT1080NT lethal: -17%; HT1080 IDH1KD tx: -29%

How did Nc1ncnc2c1ncn2[C@@H]1O[C@@H]2COP(O)(=S)O[C@H]2[C@H]1O (stereo partly specified) do in these assays?
KB-V1 cytotox: inactive; KB-3-1 tox: inactive; TGFb inhibitor: -2%; HepG2 viability: 9%

What do the screens show for `C[C@]12CC[C@H](O)C[C@H]1CCC1C2CC[C@]2(C)[C@@H](c3ccc(=O)oc3)C[C@H]3O[C@]132` (stereo partly specified)?
KB-V1 cytotox: inconclusive; KB-3-1 tox: inconclusive; TGFb inhibitor: 7.9µM*; HepG2 viability: 6.3µM*

How did NC(Cc1ccc(F)cc1)c1csc(Nc2ncccn2)n1 (stereo unspecified) do in these assays?
KB-V1 cytotox: inconclusive; KB-3-1 tox: inconclusive; HT1080NT lethal: 5.8µM*; TGFb inhibitor: inconclusive; HT1080 IDH1KD tx: 6.5µM*; HepG2 viability: -23%

What do the screens show for `Cc1c(Cl)cccc1NC(=O)CN1C(=O)C(C)N=C(c2ccccc2)c2ccccc21` (stereo unspecified)?
KB-V1 cytotox: inactive; KB-3-1 tox: inactive; TGFb inhibitor: -10%; HepG2 viability: -8%

Results for Cn1nc(-c2ccccc2)nc2c(=O)n(C)c(=O)nc1-2 ?
KB-V1 cytotox: 5.8µM*; KB-3-1 tox: 4.6µM*; TGFb inhibitor: 0.56µM*; HepG2 viability: 1µM*

How did Fc1ccc2c(c1)nnn2C1CCN(Cc2nnnn2CCc2ccccc2)CC1 do in these assays?
KB-V1 cytotox: inactive; KB-3-1 tox: inactive; HT1080NT lethal: -11%; TGFb inhibitor: -16%; HT1080 IDH1KD tx: -1%; HepG2 viability: -17%

Results for O=C(COc1ccc(S(=O)(=O)N2CCOCC2)cc1)Nc1ccc(Cl)c(C(F)(F)F)c1 ?
KB-V1 cytotox: inconclusive; KB-3-1 tox: inconclusive; HT1080NT lethal: inconclusive; TGFb inhibitor: inconclusive; HT1080 IDH1KD tx: inconclusive; HepG2 viability: -35%

Results for CC[N+]12CCC(CC1)C(=C(c1ccccc1)c1ccccc1)C2 ?
KB-V1 cytotox: inactive; KB-3-1 tox: 15µM*; HT1080NT lethal: -12%; TGFb inhibitor: 2%; HT1080 IDH1KD tx: -9%; HepG2 viability: -19%

What do the screens show for `CSCc1nnc2n1-c1ccc(Cl)cc1C(c1ccccc1)=NC2`?
KB-V1 cytotox: 16µM*; KB-3-1 tox: inconclusive; HT1080NT lethal: -2%; TGFb inhibitor: inconclusive; HT1080 IDH1KD tx: -10%; HepG2 viability: -37%
